# From PubChem BioAssay (Tox21)
# “And” between values parts separate entries of the source, which are not always exact repeats. Equal entries are not always repeated. Records with an inconclusive call do not appear. A structure can be active in one record and inactive in another. The source made the active and inactive calls. Calls come from the whole dose curve.
# Test: qHTS assay for small molecule disruptors of the mitochondrial membrane potential - cell viability (AID 720634); note: nearly all actives have a fitted effect of over 20% in size;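 for activity change, negative = cytotoxicity: human HepG2 liver cancer cells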
# Conditions: HepG2 viability, ATP luminescence (CellTiter-Glo), 1 h; series mostly up to 83.2 µM; activity change, negative = cytotoxicity: at the top concentration
# Description: U.S. Tox21 Program National Center for Advancing Translational Sciences [NCATS] NIH Chemical Genomics Center [NCGC] U.S. Environmental Protection Agency [EPA] National Institutes of Environmental Health Sciences [NIEHS] National Toxicology Program [NTP] U.S. Food and Drug Administration [FDA] Tox21 Assay Overview: Mitochondrial membrane potential (MMP), one of the parameters for mitochondrial function, is generated by mitochondrial electron transport chain that creates an electrochemical gradient by a series of redox reactions. This gradient drives the synthesis of ATP, a crucial molecule for various cellular processes. Measuring MMP in living cells is commonly used to assess the effect of chemicals on mitochondrial function; decreases in MMP can be detected using lipophilic cationic fluorescent dyes. […] The dye accumulates in the mitochondria of healthy cells as aggregates, with red fluorescence. The mitochondrial potential decreases and the dye could not accumulate in the mitochondria and remains in the cytoplasm in monomers, with green fluorescence. In addition to the mitochondrial potential assay, these cells were also used to test the cytotoxicity by determining the cell viability in the culture based on the quantitation of ATP present. The cytotoxicity was measured in the same assay well of MMP assay.
# Tox21 Assay Protocol Summary: 2,000 HepG2 cells in 5 uL/well were dispensed into black, clear-bottom 1536-well plates using a Multidrop Combi (Thermo Scientific) dispenser. The assay plates were incubated for an overnight at 37 C to allow cells to attach to the wells, followed by the transfer of 23 nL compound or DMSO vehicle by a pin tool (Kalypsys). The plates were incubated for 1 hr at 37 C and 5% CO2, followed by the addition of 5 uL of 2X m-MPI dye into each well using Flying Reagent Dispenser (Aurora Discovery) and then CellTiter-Glo reagent was added at 4 uL/well and incubated 30 min at room temperature. Then luminescence intensity was quantified on a ViewLux CCD-based plate reader.
# % is set by controls: 0 for no effect and ±100 for the full control effect; potency is the fitted concentration of half-maximal effect.
SMILES,"activity change, negative = cytotoxicity",Potency
CC(CCC(=O)O)C(=O)O (stereo not given),-5.26% (inactive),
CCCCCC[C@@H](O)C/C=C\CCCCCCCC(=O)OCC(O)CO (stereo not given in full),-7.71% (inactive),
C=C/C(C)=C/C/C=C(\C)CCC=C(C)C,-12.3% (inactive),
Oc1cccc(O)c1O,,inactive
CN1C(=O)c2ccccc2C1=O,-14.4% (inactive),
O=C1c2ccccc2C(=O)N1CCc1noc(-c2ccc(CN3CCCCCC3)s2)n1,-17% (inactive),
Cc1cccc(N(C)C(=S)Oc2ccc3c(c2)CCC3)c1,-23.5% (inactive),
CCC1NC(=O)c2cc(S(N)(=O)=O)c(Cl)cc2N1 (stereo not given),30.4% [at 39.1 µM] (inactive),
C[C@]12CC[C@@H]3c4ccc(O)cc4CC[C@H]3[C@@H]1CC[C@@H]2OC(=O)CCC1CCCC1,,inactive and 61.1 µM (active)
Cc1c(C)c2c(c(C)c1OC(=O)CCC(=O)OCCO)CC[C@@](C)(CCC[C@H](C)CCC[C@H](C)CCCC(C)C)O2,-4.84% (inactive),
CN1C(=O)OC(C)(C)C1=O,,inactive
Cc1ccc(OC(=O)c2ccccc2O)cc1,5.17% (inactive),
Oc1cc2c(cc1O)[C@H]1c3ccc(O)c(O)c3OC[C@@]1(O)C2,10.2% [at 95.3 µM] (inactive),
CC(=O)NC1(c2cccc(F)c2)CCN(CC[C@@]2(c3ccc(Cl)c(Cl)c3)CN(c3ccccc3)C(=O)CO2)CC1,7.08% (inactive),
COc1cc(C(=O)NCCCCCC(=O)O)cc(OC)c1OC,4.4% (inactive),
CN1CCCC(n2nc(Cc3ccc(Cl)cc3)c3ccccc3c2=O)CC1 (stereo not given),3.86% (inactive),
CCC(=O)C1CC(C(C)C)CC=C1C (stereo not given),-2.37% (inactive),
CC(C)C[C@H](NC(=O)[C@H](CCc1ccccc1)NC(=O)CN1CCOCC1)C(=O)N[C@@H](Cc1ccccc1)C(=O)N[C@@H](CC(C)C)C(=O)[C@@]1(C)CO1,15.3% (inactive),
CCC(C)COC(C)=O (stereo not given),-5.38% (inactive),
O=[N+]([O-])c1ccc(Nc2ccc(Nc3ccccc3)c(S(=O)(=O)O)c2)c([N+](=O)[O-])c1,-9.59% (inactive),

SMILES,"activity change, negative = cytotoxicity",Potency
CC[C@]1(O)C[C@H]2CN(CCc3c([nH]c4ccccc34)[C@@](C(=O)OC)(c3cc4c(cc3OC)N(C=O)[C@H]3[C@@](O)(C(=O)OC)[C@H](OC(C)=O)[C@]5(CC)C=CCN6CC[C@]43[C@@H]65)C2)C1,12.4% (inactive),
C=CC(=O)[O-].C=CC(=O)[O-].[Zn+2],11.2% (inactive),
CCCCCCCC/C=C\CCCCCCCCCCCC(=O)O,-5.6% [at 95.3 µM] (inactive),
CN1C(=O)N(c2ccccc2Br)Cc2cnc(Nc3ccc4c(c3)OCC(CO)O4)nc21 (stereo not given),,48.6 µM (active)
C[C@@H](O[C@H]1OCCN(Cc2n[nH]c(=O)[nH]2)[C@H]1c1ccc(F)cc1)c1cc(C(F)(F)F)cc(C(F)(F)F)c1,-7.49% (inactive),
Cc1[nH]cnc1CN1CCc2c(c3ccccc3n2C)C1=O,3.97% (inactive),
CN(C)CCN1C(=O)c2ccccc2N(C)c2ccccc21,-2.98% (inactive),
Cc1cccc(O)c1N,12.9% [at 95.3 µM] (inactive),
CC(=O)[C@H]1[C@H](C#N)C[C@H]2[C@@H]3CC=C4C[C@@H](O)CC[C@]4(C)[C@H]3CC[C@@]21C,-12.8% (inactive),
CCC(=O)OC,-1.92% [at 95.3 µM] (inactive),
CCCCCCCCOc1ccc(C(=O)O)cc1,21.3% (inactive),
C(=C\c1ccccc1)/c1ccccc1,-14.6% [at 95.3 µM] (inactive),
C=C(C)C(=O)OCCOCCOC(=O)C(=C)C,11.6% (inactive),
Cc1cc(C)c(N)cc1C,5.85% (inactive),
O=C1c2ccccc2C(=O)c2c(O)c(O)cc(O)c21,-8.6% (inactive),
CC[N+](CC)(CCNC(=O)C(=O)NCC[N+](CC)(CC)Cc1ccccc1Cl)Cc1ccccc1Cl,24.5% (inactive),
O=C1c2ccccc2C(=O)C1c1ccc(Br)cc1,-6.66% (inactive),
CCCCCCC(C)(C)C(=O)O,7.86% (inactive),
Nc1ccc(N=Nc2ccccc2)c(N)c1,,47.5 µM (active)
CN(C)CCC=C1c2ccccc2C=Cc2ccccc21,0.39% (inactive),
